Compounds without any hit were thinned out: in the full panel of roughly 79,000, 15% have a hit. Activity calls are given as the source filed them. Rule as the data show it: active = growth inhibition above about 70%; inactive = the rest.
Experiments:
[1] = NCI Yeast Anticancer Drug Screen. Data for the rad50 strain (AID 155);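 also: 0% = growth of vehicle-only cultures of the same strain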; details: S. cerevisiae rad50 strain growth inhibition; at 50.0 µM; active compounds read high
In short: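 Genetically altered yeast (DNA repair pathway); compound treatment; growth inhibition vs vehicle ctrl.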

[2] = NCI Yeast Anticancer Drug Screen. Data for the mec2-1 strain (AID 157); details: S. cerevisiae mec2-1 strain, at 50.0 µM, active compounds read high
In short: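 Mutant yeast (mec2-1) grown with compound; growth inhibition relative to vehicle control reported.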

[3] = NCI Yeast Anticancer Drug Screen. Data for the sgs1 mgt1 strain (AID 161);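 also: 0% = growth of cultures given vehicle only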; details: S. cerevisiae sgs1 mgt1 strain, at 50.0 µM, active compounds read high
In short: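 Percent growth inhibition was derived by comparing compound-exposed mutant yeast with vehicle-exposed cultures. The strain carries alterations in DNA damage repair.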

[4] = NCI Yeast Anticancer Drug Screen. Data for the cln2 rad14 strain (AID 165);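 also: 0% = growth equal to vehicle treated cultures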; details: S. cerevisiae cln2 rad14 strain, at 50.0 µM, active compounds read high
In short: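 Readout is yeast growth inhibition versus vehicle-treated controls, using a strain with cln2 and rad14 alterations exposed to compound.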

[5] = NCI Yeast Anticancer Drug Screen. Data for the bub3 strain (AID 167); details: S. cerevisiae bub3 mutant strain, at 50.0 µM, active compounds read high
In short: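 Yeast carrying a defined mutation is treated with each compound, and growth is compared with that of vehicle-exposed cells to give inhibition.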

[6] = NCI Yeast Anticancer Drug Screen. Data for the mlh1 rad18 strain (AID 175); details: S. cerevisiae mlh1 rad18 strain growth inhibition; at 50.0 µM; active compounds read high
In short: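 Genetically defined yeast (DNA repair-deficient) exposed to compounds; growth inhibition determined relative to vehicle.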

Measured: growth inhibition

Cc1cc([N+](=O)[O-])ccc1NC(=O)C(=O)C(C(=O)c1ccccc1-c1ccccc1)C1OC(=O)c2ccccc21 (configuration not stated)
inactive: [1] 12% | [2] 12.4% | [3] -5.4% | [4] -52% | [5] 6.8% | [6] 41.5%

CCCCCC(=O)NC(=S)Nc1nn[nH]n1
inactive: [1] -38.8% | [2] -50.7% | [3] -39.1% | [4] -8.4% | [5] -25.3% | [6] -47.1%

CC(=C/c1ccccc1)/C=C1/NC(=S)N(CN2CCCCCC2)C1=O
inactive: [1] 5.15% | [2] -22.1% | [3] 19.9% | [4] -10.2% | [5] -9.75% | [6] -14.8%

COc1ccc2cc1Oc1ccc(cc1)CC1c3cc(c(OC)cc3CCN1C)Oc1c3c(cc4c1C(C2)N(C)CC4)OCO3 (configuration not stated)
inactive: [1] 1.6% | [2] -14.3% | [3] -15.7% | [4] 4.65% | [5] 1.1% | [6] 3.45%

Fc1cccc(C2ON=C(c3ccccc3)N2C23CC4CC(CC(C4)C2)C3)c1 (configuration not stated)
inactive: [1] 4.9% | [2] -1.85% | [3] 6.1% | [4] 36.8% | [5] -8.35% | [6] 33.9%

O=C(O)CCCN1CCCCC1
inactive: [1] -22.1% | [2] -32.4% | [3] -30.2% | [4] -4.7% | [5] -63.9% | [6] 8.8%

COC(=O)C1(C2(C(=O)OC)NC(C)=C(c3ccccc3)C(=O)O2)NC(C)=C(c2ccccc2)C(=O)O1 (configuration not stated)
inactive: [1] 15.2% | [2] -7.3% | [3] -6.95% | [4] 8.3% | [5] -5.15% | [6] 15%

c1ccc(C2=NOCC3(c4ccccc4)OC23)cc1 (configuration not stated)
inactive: [1] 7.85% | [2] 11.8% | [3] 20.7% | [4] -14.8% | [5] 14.2% | [6] 11.3%

Cc1ccc(S(=O)(=O)OCC2OCOC2C2OCOC2CI)cc1 (configuration not stated)
inactive: [1] 12.2% | [2] 3% | [3] 2.6% | [4] -9.9% | [5] 10.1% | [6] 13.2%

CC1(C)C2CC(=O)C1(C)C(OCc1ccccc1)C2 (configuration not stated)
inactive: [1] -21.2% | [2] 12.6% | [3] 6.1% | [4] 22.1% | [5] -18.1% | [6] 5.1%

Cc1cccc2c(C(=O)O)c3cccc(C)c3nc12
inactive: [1] 2.9% | [2] -0.15% | [3] 8.35% | [4] 18.6% | [5] 5.3% | [6] -3.95%

CNC(=O)NC1CCC(C)CC1 (configuration not stated)
inactive: [1] 2% | [2] 2.6% | [3] 1.5% | [4] -14.3% | [5] -6.25% | [6] 7.85%

NC(=O)CN1CC(C2=C(O)CN(CC(N)=O)C2=O)=CC1=O
inactive: [1] -23.9% | [2] -8.6% | [3] -10.1% | [4] -43.5% | [5] -6.35% | [6] -9.2%

NCCC(=O)NCCSSCCNC(=O)CCN
inactive: [1] -8.45% | [2] 11% | [3] 6.25% | [4] -16.8% | [5] 6.8% | [6] 15.1%

CCOC(=O)N1CCN(Cc2cc(=O)n3ccc(C)cc3n2)CC1
inactive: [1] 21.8% | [2] 2.8% | [3] 3.7% | [4] 12.5% | [5] 17.4% | [6] 22.1%

CC(=O)OCC1OC(n2cc(F)c(=O)[nH]c2=O)C(OC(C)=O)C1OC(C)=O (configuration not stated)
inactive: [1] 28.9% | [2] 3.2% | [3] -13.1% | [4] 43.2% | [5] -16.4% | [6] -26.4%

Nc1ccc2nc(-c3ccccc3)[nH]c2c1
inactive: [1] -13.8% | [2] -8.65% | [3] -13.3% | [4] 1.55% | [5] 0.6% | [6] -3.8%

CCN1C(=O)/C(=C\c2ccccc2)N=C1C
inactive: [1] 2.45% | [2] -7.35% | [3] 5.55% | [4] -58% | [5] -12.8% | [6] -42%

CC1=CC(=O)N2CCN=C2S1
inactive: [1] -7.05% | [2] -14.9% | [3] 1.65% | [4] -20.6% | [5] -3% | [6] -5.75%

O=C(c1ccccc1)[C@@H]1C[C@H](Sc2ccccc2)c2cc(Cl)ccc2N1
inactive: [1] 39.7% | [2] -10.5% | [3] 4.1% | [4] 23.8% | [5] 0.8% | [6] -3.5%

COc1ccc(-c2csc(N)n2)cc1OC
inactive: [1] 2.15% | [2] -3.9% | [3] 4.4% | [4] -66.7% | [5] -10.4% | [6] 1.9%

CC(C)(C)NCC(CN1CCOCC1)C(=O)c1ccccc1 (configuration not stated)
active: [2] 70.1% | [5] 74.2% | [6] 90.2%
inactive: [1] 48.5% | [3] 57% | [4] 52.6%

CN(C)CC(O)CNC(=O)Nc1ccccc1 (configuration not stated)
inactive: [1] 0.6% | [2] 14.2% | [3] 12.7% | [4] 0.35% | [5] -0.05% | [6] -42.8%

CCCC1CC(=O)NC(=O)C1C(=O)OC(C)(C)C (configuration not stated)
inactive: [1] -13.1% | [2] -0.2% | [3] -8.65% | [4] 11% | [5] 9.85% | [6] -47.4%

CCCC(=O)C(O)CCC (configuration not stated)
inactive: [1] -20.5% | [2] -16.7% | [3] -2.6% | [4] -47.9% | [5] 1.65% | [6] -26.1%

CC(=C\C=N\N(C)c1ccccc1)/C=C1\Cc2ccccc2C1=O
inactive: [1] -8.7% | [2] 2.2% | [3] -19.1% | [4] 14% | [5] -2.8% | [6] -9.65%

O=C(Nc1ccc([N+](=O)[O-])cc1)N(c1ccccc1)c1cc(N2CCOCC2)ccn1
inactive: [1] 40.7% | [2] 16.6% | [3] 9.1% | [4] 13.8% | [5] 5.8% | [6] 34.9%

COc1cc(OC)c(/C=C2\N=C(C)N(Nc3nnc(NN4C(=O)/C(=C/c5c(OC)cc(OC)cc5OC)N=C4C)c4ccccc34)C2=O)c(OC)c1
inactive: [1] -0.15% | [2] -2.25% | [3] -12.8% | [4] -2.5% | [5] -2.7% | [6] 8.15%

CC(O)c1cc2c(s1)C(=O)c1scc(C(C)O)c1C2=O (configuration not stated)
active: [1] 89.8% | [2] 93.1% | [3] 92% | [4] 90.8% | [5] 91.4% | [6] 90.8%

O=C1c2ccccc2CC12Cc1ccc3c(c1C2=O)CCCC3 (configuration not stated)
inactive: [1] -11.2% | [2] -14.4% | [3] -3.85% | [4] -30.2% | [5] -3.55% | [6] -33.5%

O=C1Nc2ccccc2N=NN1CCCl
inactive: [1] 22.2% | [2] 6.4% | [3] -2.85% | [4] 1.85% | [5] -7.3% | [6] -18.4%

Cc1cc(NN)c2cc3c(cc2n1)OCO3
inactive: [1] 12.4% | [2] -2.6% | [3] 5.05% | [4] -46% | [5] -5.7% | [6] 24.1%

COc1ccc(-n2c(N)c(C#N)c(C#N)c2-c2ccccc2)cc1
inactive: [1] 7.85% | [2] 8.6% | [3] -16.6% | [4] -4.95% | [5] -6.25% | [6] -49.1%

CCOC(=O)C(CNCc1ccccc1)C1CCCCC1 (configuration not stated)
inactive: [1] 8.65% | [2] 1.65% | [3] 18.2% | [4] -0.7% | [5] 5.85% | [6] 16.1%

CC(=O)[C@@H](C)C(=O)N1C(=O)OC[C@@]12[C@@H]1CC[C@@H](C1)C2(C)C
inactive: [1] -13.8% | [2] -31.4% | [3] -25.9% | [4] -26.4% | [5] 10.8% | [6] -32%

BrC=C1c2ccccc2-c2ccccc21
inactive: [1] 5.45% | [2] -7.35% | [3] 3.9% | [4] 22.6% | [5] 2.35% | [6] 4.55%

CN(/N=C/C=N/N(C)C1=NCCN1)C1=NCCN1
inactive: [1] 4.35% | [2] -5.75% | [3] 0.15% | [4] 8.05% | [5] 0.25% | [6] -9.65%

CCOC(=O)NC(NC(=O)OCC)c1ccc(Cl)cc1Cl
inactive: [1] -11.7% | [2] -4.55% | [3] -11.6% | [4] 5.9% | [5] 7.2% | [6] 7.8%

c1ccc2c(c1)ccc1c2c[n+](CCCCCCCC[n+]2cc3c4ccccc4ccc3c3ccccc32)c2ccccc12
active: [1] 88.4% | [2] 92.2% | [3] 87.5% | [4] 86.2% | [5] 83.2% | [6] 90.5%

Cc1nc(C(F)(F)F)cc(=O)[nH]1
inactive: [1] 7.4% | [2] -3.6% | [3] 15.7% | [4] -1.25% | [5] -5.4% | [6] 51%

O=C(N=C1[Se]C(=Nc2ccccc2)C(=Nc2ccccc2)N1c1ccc(Cl)cc1)c1ccccc1
inactive: [1] -13.8% | [2] -10.4% | [3] -27.1% | [4] -22.9% | [5] -9.25% | [6] -21.4%

CN(C)c1ccc2c(c1)Cc1cc(N3C(=O)C=CC3=O)ccc1-2
active: [1] 97.3% | [2] 98% | [3] 98.9% | [4] 97.6% | [5] 98.2% | [6] 98.5%
